Laboratory results from PubChem BioAssay.
A number with no mark means an inactive call. Calls of active or inactive are those of the source.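 Rule for the calls: active = percent response above 42, roughly 3 SD of non-fluorescent test compounds; inactive = the rest.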

Molecular target: Beta-2 adrenergic receptor (Homo sapiens) (UniProt P07550)
Assay: beta2AR agonists driving receptor internalization, pilot screen, cell-based, FAP fluorogen, flow cytometry, validation set (AID 504459);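 note: agonist-driven loss of surface beta2AR via internalization measured by FAP dye flow cytometry; reference of the scale not given here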
Details: Am2.2-beta2AR cells, FAP surface receptor flow cytometry; at 10 µM; hits give high values

Chain of Beta-2 adrenergic receptor (Homo sapiens) (P07550 whole entry, looked up): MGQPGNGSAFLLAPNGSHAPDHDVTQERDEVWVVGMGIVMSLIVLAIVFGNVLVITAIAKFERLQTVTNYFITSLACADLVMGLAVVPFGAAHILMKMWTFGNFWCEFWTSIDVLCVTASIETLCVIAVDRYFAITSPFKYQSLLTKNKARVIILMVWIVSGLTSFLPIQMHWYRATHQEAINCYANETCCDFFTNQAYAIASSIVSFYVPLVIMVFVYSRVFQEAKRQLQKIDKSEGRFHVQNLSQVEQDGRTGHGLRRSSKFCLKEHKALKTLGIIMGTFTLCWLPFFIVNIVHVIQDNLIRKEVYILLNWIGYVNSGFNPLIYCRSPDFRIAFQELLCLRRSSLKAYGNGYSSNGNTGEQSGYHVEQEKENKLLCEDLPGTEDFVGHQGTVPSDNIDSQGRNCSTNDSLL

Structure (SMILES)	response
COc1cc(/C=C(\C#N)C(=O)N2CCc3ccccc32)ccc1O	0.72%
O=C(Nc1ccccc1)c1ccccc1CCc1ccccc1	46.6% (active)
COc1ccc(CCN2CCC(Nc3nc4ccccc4n3Cc3ccc(F)cc3)CC2)cc1	34.8%
CCOc1ccc(CC2c3cc(OCC)c(OCC)cc3CCN2C(=O)CN2CCN(C)CC2)cc1OCC (stereo not given)	-8.24%
COc1ccc2c(CCNC(=O)c3ccc([N+](=O)[O-])cc3)c[nH]c2c1	7.52%
O=c1[nH]c(Cc2ccccc2)nc2c1oc1ccccc12	0.02%
O=C(c1ccccc1)N1CCN(C(=O)c2ccccc2)CC1	-22.4%
COc1ccccc1C1(CC(=O)N2CCCCC2)CCOC(C(C)C)C1 (stereo not given)	8.83%
COc1cc([C@@H]2c3cc4c(cc3[C@H](O)[C@H]3COC(=O)[C@H]23)OCO4)cc(OC)c1OC	22.7%
N=C1C(c2ccccc2)=C(O)CN1CCCO	-12.9%
CCS(=O)(=O)Nc1cc(OC)c(OC)cc1Cc1nccc2cc(OC)c(OC)cc12	-40%
O=C(OCCN1CCCC1)C1(c2ccccc2)CCCC1	1.23%
CC(=O)N1CC2(C)CN(C(C)=O)CC(C)(C1)C2	-23.9%
COc1ccc(CCCC(=O)O)c(C)c1	1.17%
Cc1ccc2c(CN3CCN(Cc4ccc5c(c4)OCO5)CC3)cc(=O)oc2c1C	-2.16%
COc1ccc(C(=O)Nc2ccc(OC)c([N+](=O)[O-])c2)cc1Br	8.89%
O=C(Oc1cccccc1=O)c1ccccc1	-20.4%
C=CCc1ccc(OCC(O)COc2ccc(CC=C)cc2OC)c(OC)c1	7.14%
COc1cc(NC(=O)N[C@@H](Cc2ccccc2)C(=O)O)cc(OC)c1	-10.8%
CC1/C(=C\c2ccc(Cl)cc2)C(=O)C2CC1C2(C)C (stereo not given)	-15.2%
CCC(=O)c1ccc(O)cc1	-7.88%
COc1ccc(C(=O)[C@H]2[C@H]3C(=O)N(c4ccccc4)C(=O)[C@H]3C3C=CC=NN32)cc1 (stereo not given in full)	0.22%
C[C@H](NC(=O)Nc1ccccc1F)C(=O)O	-5.56%
CCCN1C[C@H](CSC)C[C@@H]2c3cccc4[nH]cc(c34)C[C@H]21	-19.4%
C[C@H](NC(=O)OC(C)(C)C)C(=O)NCC1CCC(C(=O)O)CC1 (stereo not given in full)	-13.5%
